Assay outcomes as filed in PubChem.
Rows were chosen to be rich in hits. Some 1.5% of all compounds tested hit in one or more screens of this group.
Bcl-xL primary = inhibitors of human Bcl-xL | GST-Bcl-xL / FITC-Bim BH3 peptide fluorescence polarization | inhibition, % at 10.9 µM | AID 2129 | hit rate 0.7% among 320,000;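 active means inhibition above the mean of all tested compounds plus 3 SD, cutoff set per campaign, cut at about 30% in these data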;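 further: 0% = DMSO wells and 100% = unlabeled Bim-BH3 peptide competitor; inhibitors lower millipolarization by displacing the labeled peptide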
MCL1-BIM inh = inhibitors of human MCL1 binding to BIM-BH3 peptide; GST-MCL1 / FITC-Bim-BH3 fluorescence polarization; inhibition, % at 10.9 µM; hit rate 0.68% among 320,000; AID 2057;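 active means inhibition above the mean inhibition of all tested compounds plus 3 SD, set per campaign, cut at about 40% in these data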;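 further: 0% = DMSO wells and 100% = unlabeled Bim-BH3 peptide control; higher means more loss of mP so more displacement of Bim peptide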
IDE cell activ = boosts human insulin-degrading enzyme activity in HEK cells | P14735 | FAbeta-B cleavage, fluorescence polarization; 0% vehicle, 100% cell-free pure enzyme wells | activation, % at 5.96 µM | hit rate 0.073% among 340,000;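 active means activation above the mean of all tested compounds plus 3 SD, set per screening campaign, cut at about 17% in these data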
Target sequence (P14735 whole entry, looked up): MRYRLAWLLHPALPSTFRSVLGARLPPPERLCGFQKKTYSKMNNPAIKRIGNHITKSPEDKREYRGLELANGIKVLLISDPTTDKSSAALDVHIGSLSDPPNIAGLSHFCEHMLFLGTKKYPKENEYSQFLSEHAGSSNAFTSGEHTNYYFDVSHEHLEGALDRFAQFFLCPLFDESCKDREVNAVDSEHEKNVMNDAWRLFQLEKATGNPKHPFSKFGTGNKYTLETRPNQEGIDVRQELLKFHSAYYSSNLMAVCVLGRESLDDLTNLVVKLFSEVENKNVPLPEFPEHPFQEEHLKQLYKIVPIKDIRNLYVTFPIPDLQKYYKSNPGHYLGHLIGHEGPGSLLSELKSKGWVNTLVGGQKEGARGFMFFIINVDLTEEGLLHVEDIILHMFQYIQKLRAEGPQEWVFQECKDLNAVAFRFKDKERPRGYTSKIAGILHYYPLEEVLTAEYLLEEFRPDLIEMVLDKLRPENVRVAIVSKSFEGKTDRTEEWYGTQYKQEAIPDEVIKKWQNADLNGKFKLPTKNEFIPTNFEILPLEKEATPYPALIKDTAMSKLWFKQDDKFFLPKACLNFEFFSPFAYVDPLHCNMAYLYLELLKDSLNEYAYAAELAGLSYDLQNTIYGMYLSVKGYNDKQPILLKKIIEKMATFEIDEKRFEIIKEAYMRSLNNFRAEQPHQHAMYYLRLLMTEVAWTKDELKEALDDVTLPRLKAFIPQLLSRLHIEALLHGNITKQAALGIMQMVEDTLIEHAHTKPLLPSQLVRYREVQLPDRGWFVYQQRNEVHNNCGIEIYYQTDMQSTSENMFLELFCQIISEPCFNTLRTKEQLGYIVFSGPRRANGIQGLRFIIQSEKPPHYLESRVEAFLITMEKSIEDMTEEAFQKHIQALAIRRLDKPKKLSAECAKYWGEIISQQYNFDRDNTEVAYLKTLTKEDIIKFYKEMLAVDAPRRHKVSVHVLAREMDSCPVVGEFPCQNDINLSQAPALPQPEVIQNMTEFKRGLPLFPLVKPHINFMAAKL
MEX-5 binding = C. elegans MEX-5 TCR-2 RNA binding activity; Q9XUB2; MEX-5/FITC-TCR2 RNA binding, fluorescence polarization; hits give low values; activity score (negative = inhibition of binding), % at 10 µM; hit rate 0.38% among 300,000;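 active means inhibition past about -25% in most replicates, and total fluorescence under double the plate's negative control median, limit read from the data; inconclusive means replicates evenly split on the limit, or fluorescence at least double controls; inactive means too little inhibition in most replicates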;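 further: 0% = DMSO and -100% = 5 µM competing unlabeled TCR2 RNA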
IDE inh = inhibits human insulin-degrading enzyme in HEK cells. P14735. inhibition, % at 5.59 µM. FAbetaB cleavage, fluorescence polarization. hit rate 0.41% among 320,000;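 active means percent inhibition above the average of all tested compounds plus 3 SD, set per screening campaign, cut at about 16% in these data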;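 further: IDE supplied by intact live HEK cells; FP after avidin binding of uncleaved biotin substrate so inhibition keeps polarization high; 0% = DMSO wells and 100% = 60 µM reference IDE inhibitor Ii1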
GLD-1 TGE inh = GLD-1-TGE RNA interaction inhibition (C. elegans); Q17339; purified GLD-1 + fluorescein TGE RNA, fluorescence polarization; inhibition, % at 5.96 µM; hit rate 0.44% among 320,000; AID 2280;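 active means percent inhibition above a per-plate cutoff, the plate mean of test compounds plus 3 SD, cut at about 30% in these data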;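 further: 0% = DMSO wells with GLD-1 and probe and 100% = wells lacking GLD-1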
BCLXL inh confirm = counter-screen for MCL1 inhibitors: confirmation of human Bcl-xL inhibitors; inhibition, % at 10.9 µM; GST-Bcl-xL / FITC-Bim BH3 peptide FP binding; shares compounds with MCL1-BIM inh; hit rate 54% among 1,700;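 active means inhibition above a cutoff equal to the mean inhibition of all tested compounds plus 3 SD, cut at about 30% in these data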;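 further: 0% = DMSO wells and 100% = unlabeled Bim BH3 control peptide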
MCL1 inh confirm = MCL1-BIM-BH3 interaction inhibition, confirmation. shares compounds with MCL1-BIM inh. GST-MCL1 / FITC-Bim-BH3 fluorescence polarization. inhibition, % at 10.9 µM. hit rate 61% among 1,700;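 active means inhibition above the average of all tested compounds plus 3 SD, cut at about 40% in these data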;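 further: 0% = DMSO wells and 100% = unlabeled Bim-BH3 control peptide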
GLD1 RNA confirm = GLD-1 TGE RNA interaction inhibition, confirmation | GLD-1/FL-TGE RNA fluorescence polarization, biochemical | shares compounds with GLD-1 TGE inh | AID 2459 | hit rate 10% among 550 | inhibition, % at 5.96 µM;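 active means average inhibition across triplicates above the hit cutoff set in the primary screen, cut at about 32% in these data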;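 further: 0% = GLD-1 with RNA probe and DMSO and 100% = wells lacking GLD-1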
IDE cell inh cf = confirmation of human insulin-degrading enzyme inhibitors in cells. inhibition, % at 5.59 µM. shares compounds with IDE inh. hit rate 51% among 1,200. HEK cells, FAbetaB cleavage, fluorescence polarization;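 active means mean inhibition across triplicate wells above the cutoff set by the earlier primary insulin-degrading enzyme screen, cut at about 16% in these data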;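 further: 0% = DMSO wells and 100% = 60 µM reference IDE inhibitor Ii1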
HEK cytotox = counter-screen for IDE inhibitors: cytotoxicity in HEK cells; shares compounds with IDE inh; HEK293 cytotoxicity, ATP luminescence; inhibition, % at 5.59 µM; hit rate 28% among 1,200; AID 449730; in the data active means inhibition above about 22%;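 further: 0% = vehicle wells and 100% = reference cytotoxic drug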
An asterisk follows results filed as active; ? = inconclusive; . = no result given; + = active, no number.

SMILES	Bcl-xL primary	MCL1-BIM inh	IDE cell activ	MEX-5 binding	IDE inh	GLD-1 TGE inh	BCLXL inh confirm	MCL1 inh confirm	others
CCOC(=O)c1c(C)n(Cc2ccccc2)c2ccc(OCC(O)CNC(C)(C)C)cc12 (stereo not given)	0	2	-19	2	38*	0	.	.	IDE cell inh cf=19*;HEK cytotox=18
CCN(CC)c1ccc(/C=C2\C(=O)NC(=S)N(C)C2=O)o1	-95	-145	-25	20	26*	-179	.	.	IDE cell inh cf=29*;HEK cytotox=14
C[C@]12CCC3C(CC[C@@H]4C[C@H](O)CC[C@]34C)C1CCC2=O (stereo not given in full)	.	.	-1	.	2	4	.	.
Cc1cccc(NC(=O)COC(=O)c2cc(C)n(C3CC3)c2C)c1	-3	-13	-1	.	-2	-4	.	.
Cc1nn(CC(C)C)c(Cl)c1C(=O)NC1CCCCC1	.	.	4	.	.	.	.	.
O=C1NC(=O)N(c2ccccc2F)C(=O)/C1=C/c1ccc(Sc2nc3ccccc3[nH]2)o1	54*	59*	-44	.	34*	1	41*	66*
CN1C[C@H](CO)C=C2c3cccc4[nH]cc(c34)C[C@H]21	70*	79*	1	?	1	64*	65*	87*	GLD1 RNA confirm=17
COc1ccc(N2C(=O)NC(=O)/C(=C\c3cn(CC(=O)N4CCOCC4)c4ccccc34)C2=O)c(OC)c1	-14	-16	-3	-22	0	-6	.	.
O=C1NC(=O)N(c2cccc(Cl)c2)C(=O)/C1=C\c1ccc(Sc2nc3ccccc3[nH]2)o1	91*	181*	-33	3	26*	20	25	41*	IDE cell inh cf=15;HEK cytotox=10
O=[As](O)(O)c1ccc(N=Nc2ccc(O)cc2)cc1	.	.	6	-22	.	.	.	.
CC[N+](CC)(CC)CC	11	50*	3	0	6	3	13	2
CCOC(=O)c1c(C)n(Cc2ccccc2)c2ccc(OCC(O)Cn3nc(C)nc3C)cc12 (stereo not given)	2	1	-10	1	15	4	.	.
CC1C(=O)OC2CCN3CC4OC4(COC(=O)C(C)(O)C1(C)O)C23 (stereo not given)	.	.	1	.	.	.	.	.
C[C@]12C[C@@H](O)[C@H](O)CC1=CCC1C2CC[C@@]2(C)C1CC[C@@H]2O (stereo not given in full)	.	.	4	.	1	3	.	.
CCN(CC)c1ccc(/C=C2\C(=O)NC(=S)N(c3ccc(OC)cc3OC)C2=O)o1	-112	-176	-33	?	33*	-187	.	.	IDE cell inh cf=36*;HEK cytotox=4
COC(=O)C1=C(c2ccc(OC(F)(F)F)cc2)C[C@@H]2CC[C@H]1N2C(=O)NCCOc1ccc(OC)cc1	-1	9	3	.	0	5	.	.
Nc1cc2nc3ccccc3nc2cc1N	96*	140*	-3	?	0	36*	+	+	GLD1 RNA confirm=61*
CN(CC=CCN(C)P(=S)(N1CC1)N1CC1)P(=S)(N1CC1)N1CC1	.	.	2	.	.	.	.	.
Cc1cc(/C=C2\C(=O)NC(=O)N(Cc3ccccc3)C2=O)c(C)n1C1CC1	-2	67*	4	-58*	4	0	19	17
Oc1c(Cl)c(Cl)c(Cl)c(Cl)c1Cl	2	53*	3	-2	1	2	11	38
COCCNC(=O)Cn1cc(/C=C2\C(=O)NC(=O)N(c3cccc(C)c3C)C2=O)c2ccccc21	-6	-12	-3	?	-1	-9	.	.
CCN1/C(=C\C=C\C2=[N+](CC)c3ccccc3C2(C)C)C(C)(C)c2ccccc21	+	+	-95	?	82*	+	+	+	IDE cell inh cf=173*;HEK cytotox=120*
CCOC(=O)[C@]1(C#N)[C@@H]2C=CC(C(N)=O)=CN2[C@@H](C(N)=O)[C@@H]1c1ccc(F)cc1	23	19	-1	-6	2	24	.	.
COC(=O)[C@@]1(C#N)[C@@H]2C=CC(C(C)=O)=CN2[C@@H](C(N)=O)[C@@H]1c1ccc(F)cc1	72*	81*	3	-57*	-2	44*	149*	189*	GLD1 RNA confirm=97*
CN1Cc2c(c(C#N)c(N)n(C)c2=S)CC1(C)C	94*	103*	6	-48*	-7	46*	144*	185*	GLD1 RNA confirm=27
SMILES	Bcl-xL primary	MCL1-BIM inh	IDE cell activ	MEX-5 binding	IDE inh	GLD-1 TGE inh	BCLXL inh confirm	MCL1 inh confirm	others
Oc1cc2c(cc1O)[C@H]1c3ccccc3CN[C@@H]1CC2	16	27	.	-57*	-1	10	.	.
CC(C)[C@H]1C(=O)N2CCC[C@H]2[C@]2(O)O[C@](NC(=O)[C@@H]3C=C4c5cccc6[nH]cc(c56)C[C@H]4N(C)C3)(C(C)C)C(=O)N12	153*	+	-4	.	4	129*	106*	128*
CN(C)[C@@H]1C(=O)C(C(N)=O)=C(O)[C@@]2(O)C(=O)C3=C(O)c4c(O)cccc4[C@@](C)(O)C3C[C@@H]12 (stereo not given in full)	25	51*	10	-9	6	2	17	26
O=C1NC(=O)N(c2ccccc2)C(=O)/C1=C/c1ccc(Sc2ccccc2)o1	8	15	-10	1	3	-6	.	.
O=c1[nH]c(=O)n(Cc2ccc(F)cc2)c(O)c1C=Nc1ccc(Cl)cc1	-5	-3	0	2	6	-4	.	.
COc1cc(OC)c(OC)cc1/C=C1/C(=O)NC(=O)N(Cc2ccccc2)C1=O	-17	-18	9	-1	3	-10	.	.
O=c1[nH]c(=O)n(-c2cccc(F)c2)c(O)c1/C=C1\C=Nc2ccccc21	160*	199*	-8	?	2	-19	154*	177*
O=P(O)(O)CN1CCNCCN(CP(=O)(O)O)CCNCC1	.	.	-25	.	.	.	.	.
COc1cc2c(C(=O)N3CCN(C)CC3)c(C)n(C)c2cc1Br	40*	42*	2	-10	3	38*	.	.	GLD1 RNA confirm=5
CC(CC(C)(C)N1CC1)=NO	.	.	0	.	.	.	.	.
CCC1(NS(=O)(=O)c2ccc(N)cc2)C(=O)N(C)C(=O)N(C)C1=O	.	.	3	.	.	.	.	.
